The whole screen tested about 5,500 compounds, of which about 2,000 (36%) were called active. About 18% were inconclusive and are not listed. Some of the results follow. A number with no mark means an inactive call. No stated cut-off is given here; in the data, active means normalized growth mostly below about 0.91 (no sharp cut-off); inconclusive means no clear call, values can overlap the other calls; inactive means mostly above about 0.92.
Experiment: chemical genetic growth profiling, strain panel (AID 1159580);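 further: tested at 20 µM; growth read once vehicle control cultures reached saturation at 30 °C; 1 = growth at the plate median or of vehicle wells; lower values mean less growth of the strain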
Details: S. cerevisiae deletion strains, growth OD
[1] = locus YAL040C, strain CLN3, hits give low values
[2] = locus YDR363W, strain ESC2, hits give low values
[3] = locus YER002W, strain NOP16, hits give low values
[4] = locus YGR078C, strain PAC10, hits give low values
[5] = locus YMR263W, strain SAP30, hits give low values
[6] = locus YMR307W, strain GAS1, hits give low values
[7] = locus YNL175C, strain NOP13, hits give low values
[8] = locus YNL197C, strain WHI3, hits give low values
[9] = locus YNL224C, strain SQS1, hits give low values
[10] = locus YOR083W, strain WHI5 (second series), hits give low values
[11] = locus YHR030C, strain SLT2, hits give low values
[12] = locus YHR079C, strain IRE1, hits give low values
[13] = locus YJL095W, strain BCK1, hits give low values
[14] = locus YJR066W, strain TOR1, hits give low values
[15] = locus YLR113W, strain HOG1, hits give low values
[16] = locus YNL183C, strain NPR1, hits give low values
[17] = locus YOR231W, strain MKK1, hits give low values
[18] = locus YPL256C, strain CLN2, hits give low values

## CCn1c(=O)[nH]c2cc(Cl)c(Cl)cc21
[1]
  normalized growth: 0.99
Locus YCL061C, strain MRC1 (second series), hits give low values
  normalized growth: 1.01
[2]
  normalized growth: 0.992
[3]
  normalized growth: 0.986
[4]
  normalized growth: 0.992
[5]
  normalized growth: 1
[6]
  normalized growth: 1
[7]
  normalized growth: 0.98
[8]
  normalized growth: 1
[9]
  normalized growth: 1
Locus YNL322C, strain KRE1, hits give low values
  normalized growth: 1.01
[10]
  normalized growth: 1.04

## O=C1C=CC(=O)c2ccccc21
Locus YAL021C, strain ccr4, hits give low values
  normalized growth: 0.0676 (active)
Locus YAL026C, strain drs2, hits give low values
  normalized growth: 0.0697 (active)
Locus YAL030W, strain snc1, hits give low values
  normalized growth: 0.0571 (active)
Locus YBL061C, strain skt5, hits give low values
  normalized growth: 0.0618 (active)
Locus YBR009C, strain hhf1, hits give low values
  normalized growth: 0.064 (active)
Locus YBR023C, strain chs3, hits give low values
  normalized growth: 0.0634 (active)
Locus YBR171W, strain sec66, hits give low values
  normalized growth: 0.0895 (active)
Locus YBR231C, strain swc5, hits give low values
  normalized growth: 0.0652 (active)
Locus YBR279W, strain paf1, hits give low values
  normalized growth: 0.0871 (active)
Locus YCL011C, strain gbp2, hits give low values
  normalized growth: 0.0594 (active)
Locus YCL016C, strain dcc1, hits give low values
  normalized growth: 0.0722 (active)
Locus YCL061C, strain MRC1, hits give low values
  normalized growth: 0.0703 (active)
Locus YCL069W, strain vba3, hits give low values
  normalized growth: 0.0688 (active)
Locus YCR088W, strain abp1, hits give low values
  normalized growth: 0.0699 (active)
Locus YDL005C, strain med2, hits give low values
  normalized growth: 0.0758 (active)
Locus YDL040C, strain nat1, hits give low values
  normalized growth: 0.0706 (active)
Locus YDR001C, strain nth1, hits give low values
  normalized growth: 0.0722 (active)
Locus YDR069C, strain doa4, hits give low values
  normalized growth: 0.0698 (active)
Locus YDR137W, strain rgp1, hits give low values
  normalized growth: 0.288 (active)
Locus YDR159W, strain sac3, hits give low values
  normalized growth: 0.36 (active)
Locus YDR195W, strain ref2
  normalized growth: 0.13 (active)
Locus YDR297W, strain sur2, hits give low values
  normalized growth: 0.0592 (active)
Locus YDR334W, strain swr1, hits give low values
  normalized growth: 0.0769 (active)
Locus YDR335W, strain msn5, hits give low values
  normalized growth: 0.0683 (active)
Locus YDR392W, strain spt3, hits give low values
  normalized growth: 0.109 (active)
Locus YEL003W, strain gim4, hits give low values
  normalized growth: 0.0565 (active)
Locus YEL037C, strain rad23, hits give low values
  normalized growth: 0.0781 (active)
Locus YEL061C, strain CIN8 (second series), hits give low values
  normalized growth: 0.0717 (active)
Locus YER015W, strain faa2, hits give low values
  normalized growth: 0.0627 (active)
Locus YER016W, strain bim1, hits give low values
  normalized growth: 0.0642 (active)
Locus YER111C, strain swi4, hits give low values
  normalized growth: 0.917
Locus YER155C, strain BEM2 (second series), hits give low values
  normalized growth: 0.107 (active)
Locus YFR010W, strain ubp6, hits give low values
  normalized growth: 0.0794 (active)
Locus YGL167C, strain pmr1, hits give low values
  normalized growth: 0.0772 (active)
Locus YGL173C, strain kem1, hits give low values
  normalized growth: 0.0709 (active)
Locus YGL227W, strain vid30, hits give low values
  normalized growth: 0.0707 (active)
Locus YGL240W, strain doc1, hits give low values
  normalized growth: 0.0798 (active)
Locus YGL253W, strain hxk2, hits give low values
  normalized growth: 0.0667 (active)
Locus YHR013C, strain ard1, hits give low values
  normalized growth: 0.138 (active)
Locus YHR027C, strain rpn1, hits give low values
  normalized growth: 0.0646 (active)
[11]
  normalized growth: 0.102 (active)
[12]
  normalized growth: 0.12 (active)
Locus YHR142W, strain chs7, hits give low values
  normalized growth: 0.0814 (active)
Locus YJL092W, strain hpr5, hits give low values
  normalized growth: 0.074 (active)
Locus YJL095W, strain BCK1 (second series), hits give low values
  normalized growth: 0.0589 (active)
[13]
  normalized growth: 0.116 (active)
Locus YJL115W, strain asf1, hits give low values
  normalized growth: 0.0842 (active)
Locus YJL129C, strain trk1, hits give low values
  normalized growth: 0.951
Locus YJL154C, strain vps35, hits give low values
  normalized growth: 0.0701 (active)
Locus YJL164C, strain tpk1, hits give low values
  normalized growth: 0.0603 (active)
Locus YJL166W, strain qcr8, hits give low values
  normalized growth: 0.0677 (active)
Locus YJL187C, strain SWE1, hits give low values
  normalized growth: 0.0597 (active)
[14]
  normalized growth: 0.116 (active)
Locus YKL160W, strain elf1, hits give low values
  normalized growth: 0.0712 (active)
Locus YKR026C, strain gcn3, hits give low values
  normalized growth: 0.0708 (active)
Locus YKR091W, strain srl3, hits give low values
  normalized growth: 0.0627 (active)
Locus YLL001W, strain dnm1, hits give low values
  normalized growth: 0.071 (active)
Locus YLL026W, hits give low values
  normalized growth: 0.0579 (active)
Locus YLL041C, strain sdh2, hits give low values
  normalized growth: 0.0596 (active)
Locus YLR027C, strain aat2, hits give low values
  normalized growth: 0.0574 (active)
[15]
  normalized growth: 0.135 (active)
Locus YLR221C, strain rsa3, hits give low values
  normalized growth: 0.0579 (active)
Locus YLR258W, strain gsy2, hits give low values
  normalized growth: 0.0611 (active)
Locus YLR262C, strain YPT6 (second series), hits give low values
  normalized growth: 0.0853 (active)
Locus YLR320W, strain mms22, hits give low values
  normalized growth: 0.0864 (active)
Locus YLR342W, strain FKS1, hits give low values
  normalized growth: 0.0683 (active)
Locus YLR357W, strain rsc2, hits give low values
  normalized growth: 0.137 (active)
Locus YLR370C, strain arc18, hits give low values
  normalized growth: 0.0746 (active)
Locus YLR384C, strain iki3, hits give low values
  normalized growth: 0.0643 (active)
Locus YML120C, strain ndi1, hits give low values
  normalized growth: 0.827 (active)
Locus YMR058W, strain fet3, hits give low values
  normalized growth: 0.0712 (active)
Locus YMR125W, strain sto1, hits give low values
  normalized growth: 0.0829 (active)
Locus YMR129W, hits give low values
  normalized growth: 0.0615 (active)
Locus YMR205C, strain PFK2, hits give low values
  normalized growth: 0.092 (active)
Locus YMR231W, strain pep5, hits give low values
  normalized growth: 0.0667 (active)
Locus YNL071W, strain lat1, hits give low values
  normalized growth: 0.0615 (active)
[16]
  normalized growth: 0.338 (active)
Locus YNL209W, strain ssb2, hits give low values
  normalized growth: 0.0608 (active)
Locus YNL248C, strain rpa49, hits give low values
  normalized growth: 0.0841 (active)
Locus YNL322C, strain KRE1 (second series), hits give low values
  normalized growth: 0.0674 (active)
Locus YNR049C, strain mso1, hits give low values
  normalized growth: 0.0752 (active)
Locus YOR001W, strain rrp6, hits give low values
  normalized growth: 0.0696 (active)
Locus YOR070C, strain gyp1, hits give low values
  normalized growth: 0.0608 (active)
Locus YOR080W, strain dia2, hits give low values
  normalized growth: 0.114 (active)
Locus YOR083W, strain WHI5, hits give low values
  normalized growth: 0.0702 (active)
Locus YOR106W, strain vam3, hits give low values
  normalized growth: 0.0684 (active)
[17]
  normalized growth: 0.111 (active)
Locus YOR265W, strain rbl2, hits give low values
  normalized growth: 0.0588 (active)
Locus YOR270C, strain vph1, hits give low values
  normalized growth: 0.124 (active)
Locus YOR290C, strain snf2, hits give low values
  normalized growth: 0.842 (active)
Locus YPL051W, strain arl3, hits give low values
  normalized growth: 0.0626 (active)
Locus YPL078C, strain atp4, hits give low values
  normalized growth: 0.41 (active)
Locus YPL106C, strain sse1, hits give low values
  normalized growth: 0.0998 (active)
Locus YPL240C, strain hsp82, hits give low values
  normalized growth: 0.0586 (active)
[18]
  normalized growth: 0.128 (active)

## COC1=C(OC)C(=O)c2ccccc2C1=O
[1]
  normalized growth: 0.962
[2]
  normalized growth: 0.734 (active)
[3]
  normalized growth: 0.985
[4]
  normalized growth: 0.995
Locus YJR075W, strain HOC1, hits give low values
  normalized growth: 0.998
[5]
  normalized growth: 1.02
[6]
  normalized growth: 0.886 (active)
Locus YNL153C, strain GIM3, hits give low values
  normalized growth: 0.703 (active)
[7]
  normalized growth: 0.978
[8]
  normalized growth: 0.941
[9]
  normalized growth: 0.977
[10]
  normalized growth: 0.883

## O=C1c2ccccc2C(=O)C1(O)C1(O)C(=O)c2ccccc2C1=O
[11]
  normalized growth: 1.04
[12]
  normalized growth: 1.04
[13]
  normalized growth: 1.04
[14]
  normalized growth: 0.953
[15]
  normalized growth: 1.03
[16]
  normalized growth: 0.984
[17]
  normalized growth: 1.05
[18]
  normalized growth: 1.07

## COC1=C(OC)C(=O)C(CCCCCCCCCCO)=C(C)C1=O
[11]
  normalized growth: 0.964
[12]
  normalized growth: 0.937
[13]
  normalized growth: 0.982
[14]
  normalized growth: 0.934
[15]
  normalized growth: 0.922
[16]
  normalized growth: 0.92
[17]
  normalized growth: 0.972
[18]
  normalized growth: 0.964
